Measurements from PubChem BioAssay AID567 (The Scripps Research Institute Molecular Screening Center, 2006).
Hit rate of the full screen: of about 65,000 compounds, about 370 (0.57%) were called active. Many of the other results were omitted from the sample, so actives are more common in it than they were. A number with no mark means an inactive call.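 The calls were made as follows: active = activation above the screen-wide mean activation plus 3 SD (cut at about 19% in these data); inactive = the rest.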

Each compound was assayed against 5-hydroxytryptamine receptor 1A (Homo sapiens) (UniProt P08908) (assay: agonism at serotonin HTR1A receptor – cell-based, CHO, Ga15 NFAT-bla reporter, primary screen (AID 567;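 also: 0% = DMSO wells and 100% = 5-CT at EC100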)). Settings: CHO 5-HT1a Ga15 NFAT-bla reporter, FRET ratio; at 10 µM; active compounds read high; 0% basal, 100% maximal reference agonist.
Sequence of 5-hydroxytryptamine receptor 1A (Homo sapiens) (P08908 whole entry, looked up): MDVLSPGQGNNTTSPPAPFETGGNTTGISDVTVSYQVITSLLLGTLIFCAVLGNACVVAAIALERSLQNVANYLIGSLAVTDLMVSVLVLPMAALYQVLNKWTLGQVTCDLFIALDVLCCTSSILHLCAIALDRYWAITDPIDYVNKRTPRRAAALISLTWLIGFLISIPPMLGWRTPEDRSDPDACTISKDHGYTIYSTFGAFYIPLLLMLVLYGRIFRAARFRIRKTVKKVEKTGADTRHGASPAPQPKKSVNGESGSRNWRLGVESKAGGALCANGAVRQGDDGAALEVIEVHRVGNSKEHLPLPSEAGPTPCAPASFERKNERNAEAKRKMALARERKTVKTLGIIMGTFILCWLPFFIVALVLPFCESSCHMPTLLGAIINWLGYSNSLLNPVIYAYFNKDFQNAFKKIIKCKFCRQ

Question: With `COc1ccc(O)c(C=Nc2cc(C)on2)c1` as the compound, how does the activation read?
Answer: -4.57%

Question: For `COc1ccc(C2C3=C(CC(C)(C)CC3=O)Oc3ncn4nc(-c5cccnc5)nc4c32)cc1OC` (centres undefined), which activation is on record?
Answer: -3.54%

Question: How did the activation turn out when `CC(C)N1C(=O)C2C(C(=O)NC3CCCCC3)C3C=CC2(O3)C1C(=O)NC1CCCC1` (centres undefined) was run?
Answer: -3.66%

Question: `CCC(=O)c1ccc(OCC(O)CN2CCN(c3cccc(C(F)(F)F)c3)CC2)cc1` (centres undefined) was tested. Which activation did it give?
Answer: 36.5% (active)

Question: With `CC(=O)c1ccc(N2C(=NC(=O)C(C)C)SC3CS(=O)(=O)CC32)cc1` (centres undefined) as the compound, how does the activation read?
Answer: -1.94%

Question: How did the activation turn out when `COC(=O)c1ccc(Oc2nc(Nc3ccc(F)cc3)nc(N3CCCC3)n2)cc1` was run?
Answer: 0.02%

Question: `O=C(CCn1c(=O)[nH]c2ccccc2c1=O)NCCCN1CCN(c2cccc(Cl)c2)CC1` was tested. Which activation did it give?
Answer: 21.7% (active)

Question: For `COc1cc2ccccc2cc1C(=O)Nc1ccc(S(=O)(=O)Nc2cc(C)on2)cc1`, which activation is on record?
Answer: 0.01%

Question: Which activation does the source give for `c1cnc(NC2C3CC4CC(C3)CC2C4)nc1` (centres undefined) here?
Answer: -0.19%

Question: With `CCC(=O)c1ccc(OCC(O)CN2C(=O)NC(C)(C)C2=O)cc1` (centres undefined) as the compound, how does the activation read?
Answer: 80.3% (active)

Question: For `Cc1noc(NS(=O)(=O)c2ccc(N3CC(O)=C(c4ccccc4)C3=N)cc2)c1C`, which activation is on record?
Answer: 147% (active)

Question: Which activation does the source give for `COc1cccc(Oc2ccc(N)cc2)c1` here?
Answer: -1.26%

Question: Which activation does the source give for `CCCC(=O)Nc1nnc(CC(=O)OCC)s1` here?
Answer: -1.79%

Question: How did the activation turn out when `Cc1c(NC(=O)C(C)OC(=O)c2cc3c4ccccc4n(C)c3s2)c(=O)n(-c2ccccc2)n1C` (centres undefined) was run?
Answer: 1.13%

Question: For `Cc1ccc(C(C)C)c(OCc2nnc(SCC(=O)Nc3nccs3)n2C)c1`, which activation is on record?
Answer: -0.25%

Question: How did the activation turn out when `CN(C)/C=C1/Nc2ccccc2C1=O` was run?
Answer: -1.11%

Question: For `Cc1nc(NC(=O)CCC(=O)O)sc1C(=O)N(C)C`, which activation is on record?
Answer: -1.18%

Question: How did the activation turn out when `O=C(CN1CCOCC1)Nc1c(-c2ccccc2)c2cc(Br)ccc2[nH]c1=O` was run?
Answer: -1.84%

Question: For `CCCc1nc(-c2ccccc2O)n(-c2ccccc2)n1`, which activation is on record?
Answer: -3.29%

Question: How did the activation turn out when `Cc1cc(=O)cc(C)[nH]1` was run?
Answer: -2.27%

Question: `CCn1c(SCC(=O)Nc2nccs2)nnc1-c1ccncc1` was tested. Which activation did it give?
Answer: -0.84%

Question: How did the activation turn out when `COC(=O)CNC(=O)c1ccc2c(c1)S(=O)(=O)c1ccccc1C2=O` was run?
Answer: 1.02%

Question: For `COc1ccc(-c2nn(-c3ccccc3)cc2C(=O)Nc2nc(CC(C)=O)ns2)cc1`, which activation is on record?
Answer: 59.1% (active)

Question: How did the activation turn out when `CCOc1ccccc1C1C(C(=O)OC)=CN(C)C=C1C(=O)OC` was run?
Answer: 20.1% (active)

Question: With `COC(=O)c1ccc(C2NC(=O)NC(C)=C2C(=O)N(C)C)cc1` (centres undefined) as the compound, how does the activation read?
Answer: -3.69%

Question: For `Cc1csc(NC(=O)NC2(C(F)(F)F)Oc3ccccc3O2)n1`, which activation is on record?
Answer: 1.56%

Question: `CCC(C(=O)N1CCOCC1)n1c(C(=O)OC)cc2occc21` (centres undefined) was tested. Which activation did it give?
Answer: -0.28%

Question: With `O=C(CCCC(=O)N(CC(=O)NC1CCCC1)Cc1ccccc1Cl)Nc1ccccn1` as the compound, how does the activation read?
Answer: 0.54%

Question: `CSc1ccc(-c2c(C#N)c(N)nc3c2c(C)nn3-c2ccccc2)cc1` was tested. Which activation did it give?
Answer: 1.16%

Question: How did the activation turn out when `C=CCn1c(N)c(S(=O)(=O)c2cccs2)c2nc3ccccc3nc21` was run?
Answer: -0.33%

Question: How did the activation turn out when `CCOC(=O)C1C(=O)C=C(c2ccc(OC)cc2)CC1c1ccco1` (centres undefined) was run?
Answer: -1.83%

Question: `CCCOC(=O)CC1C(=O)NCCN1Cc1ccc(F)cc1` (centres undefined) was tested. Which activation did it give?
Answer: 1.2%

Question: With `O=C(CN1C2CCC1CC(NC(=O)C1CC1)C2)NCc1ccccc1` (centres undefined) as the compound, how does the activation read?
Answer: 0.81%

Question: `Cc1ccc2c(c1)NCC(C(=O)NC1CCC(C)CC1)O2` (centres undefined) was tested. Which activation did it give?
Answer: -2.41%

Question: How did the activation turn out when `O=C(CS(=O)(=O)c1cn(Cc2cccc(F)c2)c2ccccc12)N1CCCCC1` was run?
Answer: 0.6%

Question: With `Fc1ccc(Cn2nnnc2C(c2cccs2)N2CCCCCC2)cc1` (centres undefined) as the compound, how does the activation read?
Answer: -2.4%

Question: Which activation does the source give for `CC(=O)Nc1ccc(S(=O)(=O)Nc2nc3n(n2)C(c2ccccc2)CC(=O)N3)cc1` (centres undefined) here?
Answer: -0.5%

Question: How did the activation turn out when `COc1ccc(CC(NC(C)=O)C(=O)NC2CCN(C(=O)Nc3ccc(C#N)cc3)CC2)cc1OC` (centres undefined) was run?
Answer: 0.53%

Question: How did the activation turn out when `CN(C)c1cc[n+](Cc2ccccc2)cc1` was run?
Answer: 0.31%

Question: `Cc1cc(C)c(NC(=O)CS(=O)CC(=O)Nc2cccnc2)c(C)c1` (centres undefined) was tested. Which activation did it give?
Answer: 0.42%

Question: Which activation does the source give for `CCn1c(SCC(=O)Nc2cc(C)ccc2C)nnc1-c1cnccn1` here?
Answer: -3.82%

Question: How did the activation turn out when `O=C(CSc1ncccn1)NC(=O)NCc1ccccc1` was run?
Answer: -2.73%

Question: How did the activation turn out when `CCOC(=O)NC(C(F)(F)F)(C(F)(F)F)P(=O)(c1ccccc1)c1ccccc1` was run?
Answer: -0.98%

Question: For `CCC12CN3CC(CC)(CN(C1)C31C(=O)N(C)c3ccc(C)cc31)C2=O` (centres undefined), which activation is on record?
Answer: -2.01%

Question: How did the activation turn out when `O=C(O)c1ccc(F)c(S(=O)(=O)Nc2ccccc2)c1` was run?
Answer: 1%

Question: With `CCOC(=O)C(C)Oc1cccc2c(=O)n(CC(=O)N3CCc4ccccc43)ccc12` (centres undefined) as the compound, how does the activation read?
Answer: -0.82%

Question: With `CC(C)NS(=O)(=O)c1ccc(CCC(=O)N2CCOCC2)cc1` as the compound, how does the activation read?
Answer: -3.1%

Question: For `N#Cc1ccc(CSc2nnc(-c3ccccn3)n2-c2ccc(Cl)cc2)cc1`, which activation is on record?
Answer: 0.34%

Question: `CCCOC(=O)c1cc2ccccc2oc1=O` was tested. Which activation did it give?
Answer: -1.25%

Question: For `Cc1ccc(S(=O)(=O)C(C#N)c2nc3ccccc3nc2N2CCCC2)cc1C` (centres undefined), which activation is on record?
Answer: 1.05%

Question: For `COc1ccccc1N(CC(=O)N1CCCCC1)S(=O)(=O)c1ccccc1`, which activation is on record?
Answer: -2.64%

Question: With `CC(C)CCNC(=O)C(C)N(C(=O)Cn1nnc(-c2ccc(F)cc2)n1)C1CCCC1` (centres undefined) as the compound, how does the activation read?
Answer: 0.97%

Question: How did the activation turn out when `CCN1C(=O)C(C(=O)NC(C)c2ccccc2)C2CC1(C)Oc1ccccc12` (centres undefined) was run?
Answer: -0.28%

Question: `O=C(c1ccc(-n2cnnn2)cc1)N1CCN(C(c2ccccc2)c2ccccc2)CC1` was tested. Which activation did it give?
Answer: -2.96%

Question: How did the activation turn out when `CC(=O)NS(=O)(=O)c1ccccc1` was run?
Answer: -2.33%

Question: `CN(C)S(=O)(=O)c1ccc(Oc2ccc(S(=O)(=O)N(C)C)cc2)cc1` was tested. Which activation did it give?
Answer: -1.45%

Question: Which activation does the source give for `Cc1nonc1OCCn1nnnc1N` here?
Answer: 0.59%

Question: With `O=C(COc1ccc(S(=O)(=O)NCCc2ccccc2)cc1)N1CCCC1` as the compound, how does the activation read?
Answer: -3.17%

Question: `Cc1cc(NC(=O)c2cnn3cccnc23)n(-c2ccccc2)n1` was tested. Which activation did it give?
Answer: 1.07%

Question: How did the activation turn out when `CCOc1ccc(NS(=O)(=O)c2ccc(OCC(=O)NCCCOC)cc2)cc1` was run?
Answer: -1.21%

Question: Which activation does the source give for `C=CCNc1nnc(SCC(=O)N2CCCCC2)c2ccccc12` here?
Answer: 0.32%

Question: How did the activation turn out when `c1ccc(Nc2n[nH]nc2-c2ccccc2)cc1` was run?
Answer: 0.42%

Question: How did the activation turn out when `COc1ccc2c(c1OC)C(=O)OC2c1c(O)nc(SC)n(-c2ccccc2)c1=O` (centres undefined) was run?
Answer: 1.4%

Question: Which activation does the source give for `CCOC(=O)Cn1c(=O)oc2cc(S(=O)(=O)N(C)Cc3ccco3)ccc21` here?
Answer: -3.37%

Question: For `O=C(Nc1ccc(Cl)cn1)Nc1cccs1`, which activation is on record?
Answer: -4.12%

Question: With `Cc1ccc(C(=O)N(CN2CCCC2=O)c2ccc(F)cc2)cc1` as the compound, how does the activation read?
Answer: -4.03%

Question: With `Cc1cc(NC(=O)Cn2nc(C(F)(F)F)c3c2CCCC3)no1` as the compound, how does the activation read?
Answer: -1.46%

Question: Which activation does the source give for `Cc1onc(-c2ccccc2)c1C(=O)Nc1ccccc1C#N` here?
Answer: -0.43%

Question: `CCOC(=O)C1(Cc2ccc(O)cc2)NC(c2ccccc2F)C2C(=O)N(C)C(=O)C21` (centres undefined) was tested. Which activation did it give?
Answer: -1.57%

Question: With `CCOC(=O)C1CCN(C(c2cc3cc(C)cc(C)c3[nH]c2=O)c2nnnn2C2CCCCC2)CC1` (centres undefined) as the compound, how does the activation read?
Answer: -0.97%

Question: With `Cn1c(=O)c2c(ncn2CC(=O)N2CCN(c3ccccc3)CC2)n(C)c1=O` as the compound, how does the activation read?
Answer: -0.49%

Question: For `Cc1noc(NS(=O)(=O)c2ccc(NC(=O)C34CCC(CC3)C4)cc2)c1C`, which activation is on record?
Answer: 0.73%

Question: How did the activation turn out when `CCC(=O)Nc1ccccc1C(=O)N1CCN(Cc2ccccc2)CC1` was run?
Answer: -6.46%

Question: Which activation does the source give for `O=C(Nc1ccccc1N1CCN(C(=O)c2ccccc2)CC1)c1ccc2c(c1)OCO2` here?
Answer: 60% (active)

Question: With `COc1cccc2c(=O)n(CC(=O)N3CCCCCC3)ccc12` as the compound, how does the activation read?
Answer: -2.41%

Question: With `CC(C)(C)OC(=O)c1c(N)n(CCCN2CCCC2=O)c2nc3ccccc3nc12` as the compound, how does the activation read?
Answer: 4.61%

Question: Which activation does the source give for `Cn1c(Cc2csc(N)n2)nnc1SC/C=C/c1ccccc1` here?
Answer: 0.48%

Question: For `O=C(CSc1ncccn1)NCCc1ccccc1`, which activation is on record?
Answer: 0.69%

Question: `CCOC(=O)c1cc2cc(-c3c(C(=O)OCC)oc4cc(O)cc(O)c4c3=O)ccc2o1` was tested. Which activation did it give?
Answer: 20.4% (active)

Question: With `COc1ccc(-c2nnc(SCC(=O)NC3CCCCC3)o2)cc1OC` as the compound, how does the activation read?
Answer: -1.36%

Question: Which activation does the source give for `Cc1ccccc1CSCC(=O)NC(=O)NC(C)(C)C` here?
Answer: -1.47%

Question: With `COc1ccccc1CNC(=O)CCCn1c(=O)c2ccccc2n(CC(=O)NC2CCCC2)c1=O` as the compound, how does the activation read?
Answer: -2.51%

Question: Which activation does the source give for `Cc1cccc(N2CCN(C(c3ccccc3)c3nnnn3CC3CCCO3)CC2)c1C` (centres undefined) here?
Answer: -0.4%

Question: For `CCCS(=O)(=O)Nc1c(C(=O)O)[nH]c2ccccc12`, which activation is on record?
Answer: -2.21%

Question: `CC(C)Cn1c(N)c(C(=O)NCc2cccs2)c2nc3ccccc3nc21` was tested. Which activation did it give?
Answer: 77.6% (active)

Question: For `CCOC(=O)CSc1nnc(-c2ccncc2)o1`, which activation is on record?
Answer: -4.83%

Question: How did the activation turn out when `CC(C)CCNC(=O)C1CCCN(S(=O)(=O)c2ccc(F)cc2)C1` (centres undefined) was run?
Answer: 0.42%

Question: For `CCn1c(CNC(=O)c2ccc(OC)c(OC)c2)nnc1SCC(=O)Nc1ccccc1`, which activation is on record?
Answer: 1.92%

Question: With `COc1cccc(-n2c(Cc3cc(=O)[nH]c(=O)[nH]3)nnc2SCC(=O)Nc2ccccc2)c1` as the compound, how does the activation read?
Answer: -5.6%

Question: How did the activation turn out when `O=c1c2cc3c(=O)n(CC4CCCO4)c(=O)c3cc2c(=O)n1CC1CCCO1` (centres undefined) was run?
Answer: -2.73%

Question: With `CCCOC(=O)c1[nH]c2c(c1C)C(=O)CC(c1cc(OC)c(OC)c(OC)c1)C2` (centres undefined) as the compound, how does the activation read?
Answer: -1.49%

Question: `O=C(COC(=O)CCc1c[nH]c(=O)[nH]1)Nc1ccccc1Cl` was tested. Which activation did it give?
Answer: -0.97%

Question: For `CC(=O)Cc1nsc(NC(=O)c2csc3c2CCCC3)n1`, which activation is on record?
Answer: 0.34%

Question: How did the activation turn out when `CNC(=O)c1nnn(-c2ccccc2)c1C(=O)NC` was run?
Answer: -1.73%
